Source: PubChem BioAssay
Mtb betalactam – beta-lactam sensitization of Mtb H37Rv | M. tuberculosis H37Rv growth with meropenem, percent inhibition | inhibition, % at 25 µM | 330,000 compounds, 0.27% hits | AID 434955; call rule not given here;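 also: growth measured after seven days incubation then overnight dye step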
Rv3671c protease – inhibitors of M. tuberculosis serine protease Rv3671c. P9WHR9. inhibition, % at 5.96 µM. 320,000 compounds, 0.048% hits. AID 2606; in the data active = inhibition above about 38%;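 also: extracellular domain of Rv3671c used as enzyme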
Mtb FBA inh – inhibits M. tuberculosis FBA enzyme; P9WQA3; purified M. tuberculosis FBA, fluorescence read-out; inhibition, % at 1 µM; 360,000 compounds, 2.3% hits
GDH-TPI counter-1 – inhibits GDH-TPI coupling enzymes, artifact for Mtb FBA screen. GDH-TPI coupled enzyme counterscreen, NADH absorbance. inhibition, % at 4.8 µM. 360,000 compounds, 1.2% hits. AID 588335; in the data active = inhibition above about 30%
RecA intein inh – inhibitors of M. tuberculosis RecA intein splicing; cell-free RecA intein splicing, fluorescence; inhibition, % (test concentration not listed); 290,000 compounds, 0.75% hits; AID 2221; in the data active = inhibition above about 30%
UGM FP inh – Mtb UDP-galactopyranose mutase inhibition; P9WIQ1; purified UGM, fluorescence polarization probe displacement; inhibition, % at 10 µM; 320,000 compounds, 0.06% hits; AID 504406; in the data active = inhibition above about 10%, passing the limit was not always enough
Target sequence (P9WIQ1 whole entry, looked up): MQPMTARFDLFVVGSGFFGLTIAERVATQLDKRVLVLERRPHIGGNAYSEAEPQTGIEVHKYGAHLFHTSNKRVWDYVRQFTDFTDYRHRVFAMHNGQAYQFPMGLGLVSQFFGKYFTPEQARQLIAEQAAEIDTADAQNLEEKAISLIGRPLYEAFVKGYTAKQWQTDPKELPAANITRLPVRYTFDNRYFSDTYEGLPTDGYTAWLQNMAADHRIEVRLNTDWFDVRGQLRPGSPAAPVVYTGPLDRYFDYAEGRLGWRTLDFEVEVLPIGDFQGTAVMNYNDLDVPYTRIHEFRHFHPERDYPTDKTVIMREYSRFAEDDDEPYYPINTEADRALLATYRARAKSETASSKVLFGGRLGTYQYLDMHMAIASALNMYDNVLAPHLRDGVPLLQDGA
Mtb FBA confirm – Mtb FBA inhibition, confirmed; shares compounds with Mtb FBA inh; purified M. tuberculosis FBA, fluorescence read-out; inhibition, % at 1 µM; 5,600 compounds, 78% hits; AID 651616
GDH-TPI counter-2 – GDH-TPI inhibition counter-screen for FBA inhibitors; GDH-TPI coupled enzyme counterscreen, fluorescence; shares compounds with Mtb FBA inh; 5,600 compounds, 81% hits; inhibition, % at 1 µM; in the data active = inhibition above about 10%
Large screens that a line does not name were inactive (follow-up assays come after a bar, where shown). Shown are actives, neighbours in structure and some others; about 4% of the full set was active somewhere. Rule as the data show it, unless noted: active = inhibition above about 27%; inactive = the rest.

COc1ccc(-c2[nH]c(-c3cccc(OC)c3)nc2SCC(=O)NC2CCCC2)cc1	Mtb FBA inh 40.4 | Mtb FBA confirm 123.6 | GDH-TPI counter-2 99.7
Cn1ncn2c(=O)c3c(nc12)-c1ccccc1CC31CCCC1	Mtb FBA inh 44 | Mtb FBA confirm active | GDH-TPI counter-2 active
Cc1ccc2c(c1)N(C(=O)CCC(=O)NC1CCC(C)CC1)CCO2 (centres undefined)	none
COC(=O)c1ccc2ccn(CC(=O)NC(C)C)c2c1	Mtb FBA inh 85.2 | Mtb FBA confirm 190.9 | GDH-TPI counter-2 142.7
COc1ccc2nc(NC(=O)c3c(C)noc3C)sc2c1	none (no result: RecA intein inh)
CCOc1ccc(C2C(C(C)=O)=C(O)C(=O)N2CCc2c[nH]c3ccccc23)cc1 (centres undefined)	none
CCCNC(=O)c1oc2ccc3c(c2c1C)C(O)CC(C)(C)O3 (centres undefined)	Mtb FBA inh 49 (no result: Rv3671c protease) | Mtb FBA confirm inactive | GDH-TPI counter-2 inactive
COc1cc(COc2ccc3c(C)c(CC(=O)O)c(=O)oc3c2C)cc(OC)c1OC	none
O=C1N[C@@H](Cc2c[nH]c3ccccc23)COC(=O)[C@@H](Cc2ccc(F)cc2)CC/C=C/C[C@@H]1CC(=O)N(CCO)Cc1ccccc1	none (no result: RecA intein inh, UGM FP inh)
COC(=O)c1cc(COc2ccc3c(c2)oc(=O)c2ccccc23)c(C)o1	Mtb FBA inh 32.4 | Mtb FBA confirm 106.7 | GDH-TPI counter-2 80.5
CCN(CC)CCCNC(=O)c1cn(CCOC)c(=O)c2c1c1ccccc1n2C	Mtb FBA inh 29.4 | Mtb FBA confirm 102.0 | GDH-TPI counter-2 96.2
Cc1c(C(=O)N2CCC(C)(C(=O)NS(=O)(=O)C3CC3)C2)oc2ccccc12 (centres undefined)	none (no result: Mtb betalactam, Rv3671c protease, RecA intein inh, UGM FP inh)
CCCNC(=O)C1(CC2CC(c3ccccc3)=NO2)CCN(C(=O)c2cc(OCC)c(OCC)c(OCC)c2)CC1 (centres undefined)	Mtb FBA inh 29 | Mtb FBA confirm 169 | GDH-TPI counter-2 128
O=C(O)c1c(-c2ccccc2)c2oc3ccccc3c2[nH]c1=O	Mtb FBA inh 108 | Mtb FBA confirm 90 | GDH-TPI counter-2 70
O=S(=O)(c1cccs1)N1CN(CC2CCCO2)c2nc3ccccc3nc21 (centres undefined)	Mtb FBA inh 51.3 | Mtb FBA confirm 70.3 | GDH-TPI counter-2 58.1
COc1ccccc1C(=O)Nc1ccc2c(C)cc(=O)oc2c1	none
CCCNC(=O)C1(C)CCCN(C(=O)COc2ccc(C(C)(C)C)cc2)C1 (centres undefined)	none (no result: Mtb betalactam, Rv3671c protease, RecA intein inh, UGM FP inh)
OCCCCc1nccc2c1[nH]c1ccccc12	Mtb FBA inh 69 | Mtb FBA confirm active | GDH-TPI counter-2 186
OCCNc1nc(Nc2cccc(O)c2)nc2ccccc12	none
Cc1ccc(OCCn2cnc3cc([N+](=O)[O-])ccc3c2=O)cc1	none
Cc1nc2nc(-c3ccc(F)cc3)cn2nc1C	Mtb betalactam inconclusive, Mtb FBA inh 50 | Mtb FBA confirm 43 | GDH-TPI counter-2 38
Nc1c(C(=O)NC2CCCC2)c2nc3ccccc3nc2n1N	none
COc1ccc(CCn2c(=N)c(C(=O)NCC3CCCO3)cc3c(=O)n4cccc(C)c4nc32)cc1 (centres undefined)	none
CN(C)c1ccc(/C=C/c2ccc3c4ccccc4ccc3[n+]2-c2ccccc2)cc1	Mtb FBA inh 36 (no result: Mtb betalactam, Rv3671c protease, RecA intein inh, UGM FP inh) | Mtb FBA confirm 122 | GDH-TPI counter-2 101
Cc1[nH]c2ccccc2c1-c1nc2ccccc2[nH]1	none
CC(C)NC(=O)Nc1cccc2c1O[C@H](CN(C)S(=O)(=O)c1ccccc1)[C@@H](C)CN([C@H](C)CO)C2=O	Mtb FBA inh 39 (no result: RecA intein inh) | Mtb FBA confirm 59 | GDH-TPI counter-2 61
CN(C(=O)CCCN1C(=O)c2ccccc2C1=O)C1CCCCC1	none (no result: RecA intein inh)
O=C(Nc1nnc(/C=C/c2ccccc2)s1)c1ccco1	Mtb FBA inh 34, GDH-TPI counter-1 74 | Mtb FBA confirm inactive | GDH-TPI counter-2 inactive
OCCCNc1ncnc2sc3c(c12)CCN(Cc1ccccc1)C3	Mtb FBA inh 72 | Mtb FBA confirm 76 | GDH-TPI counter-2 62
CCOc1cc(C(=O)NC(=S)Nc2cccnc2)cc(OCC)c1OCC	none
Fc1ccc(-c2cc(C(F)(F)F)n3ncnc3n2)cc1	Mtb FBA inh 85 | Mtb FBA confirm 130 | GDH-TPI counter-2 129
CC1(C)NC(=O)N(CC(=O)OCC(=O)c2ccc(Br)s2)C1=O	none (no result: RecA intein inh)
Cc1cc(N2CCN(C)CC2)n2cc(-c3ccc(F)cc3)nc2n1	Mtb FBA inh 68.6 | Mtb FBA confirm 40.8 | GDH-TPI counter-2 36.9
COc1cccc(CNC(=O)c2ccccc2NC(=O)C2=C(C)OCCS2)c1OC	none
O=C(O[C@@H]1Cc2c(O)cc(O)cc2O[C@@H]1c1cc(O)c(O)c(O)c1)c1cc(O)c(O)c(O)c1	none (no result: Mtb betalactam, Rv3671c protease, Mtb FBA inh, GDH-TPI counter-1, UGM FP inh)
